From PubChem BioAssay AID1347416 (National Center for Advancing Translational Sciences (NCATS), 2020) come the findings set out here.

Molecules are shown by their SMILES. Out of some 4,100 compounds screened, about 1,600 (39%) were called active. About 25% were inconclusive and are not listed. The call rests on the fitted dose curve; in most records, active means well fitted inhibition curve with a large enough effect; inconclusive means small, poorly fitted or top-dose-only effect; inactive means no such curve, though single readings can be large or run the other way. The list shows a part of the results.
On the % scale 0 is the no-effect control and ±100 the full control effect; potency means the concentration at half of the fitted maximal effect.

A short description of this assay: qHTS Validation assay for Inhibitors of Plasmodium falciparum Dd2 growth in vitro. Further: nearly all actives have a fitted effect of over 70% in size. The settings on record: P. falciparum Dd2 in RBCs, SYBR Green growth, 72 h; series mostly up to 28.7 µM; activity change, negative = inhibition: at the top concentration. Put shortly: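 P. falciparum Dd2-infected red blood cells (2.5% hematocrit, 0.3% parasitemia) grown 72 h at 37 °C under 5% O2 with compounds in a titration, 29 uM to 0.5 nM final. Growth read as SYBR Green-1 fluorescence after ~16 h lysis; artesunate 300 nM as positive control.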
Take `COc1ccc2[nH]c(C[C@@H]3C[C@@H](C(C)C)[C@H](CNCc4cccnc4)C=C3C)nc2n1`: the Potency is 19.3 µM (active).
Consider `CC(C)(C)OC(=O)N1CCC(CNC(=O)c2ccc(F)cc2)CC1`, for which the “activity change, negative = inhibition” value is 29.3% (inactive).
As for `O=C(c1cc2c(s1)CCCC2)N1CCc2c(nc3cc[nH]n3c2=O)C1`, the “activity change, negative = inhibition” value is 0% (inactive).
Take `COc1ccc(-c2cc3c(=O)n(CCNC(=O)c4c(F)cccc4Cl)ccn3n2)cc1`: the “activity change, negative = inhibition” value is -14.7% (inactive).
On to `Cc1ccc(S(=O)(=O)NCc2nc3nc(C)cc(C)n3n2)c(C)c1`, for which the “activity change, negative = inhibition” value was 12.5% (inactive).
`CCn1ccc2sc(C)c(C(=O)N3CCN(c4ccc(F)cc4)CC3)c2c1=O`: the “activity change, negative = inhibition” value was -25.7% (inactive).
In the case of `CCOc1ccc(NC(=O)c2ccc(-c3nnc4ccc(NC(=O)C5CC5)cn34)cc2)cc1`, the Potency was 2.99 µM (active).
Regarding `O=C1Cc2cc(S(=O)(=O)N3CCN(c4cccc(Cl)c4)CC3)ccc2N1`, the “activity change, negative = inhibition” value is -37.7% (inactive).
On to `Cn1cc(C(=O)N2CCN(c3ccccc3)CC2)c(=O)c2cc(S(=O)(=O)N3CCCC3)ccc21`, for which the “activity change, negative = inhibition” value was 16.1% (inactive).
For the compound `Cc1cccc(Cn2nnc(C(=O)Nc3cc(C)ccc3C)c2N)c1`, the “activity change, negative = inhibition” value is 10.7% (inactive).
Turning to `CC1CCN(c2ccc(C(=O)NCc3ccco3)cc2[N+](=O)[O-])CC1`, the Potency was 6.68 µM (active).
Regarding `CC(C)c1nc2c(c(-c3ccc(O)cc3)n1)CN(Cc1cccc(F)c1)CC2`, the Potency was 9.44 µM (active).
For `O=c1c2cc3c(cc2nc2sc(Nc4ccc(F)cc4F)nn12)OCO3`, the “activity change, negative = inhibition” value was 20.7% (inactive).
`Cc1ccc(-c2nc3ccccc3c(=O)n2O)cc1`: the “activity change, negative = inhibition” value was 3.75% (inactive).
On the same count and under the same terms, with `CCC(=O)N1CCN(C2CCN(Cc3ccccn3)C2=O)CC1` (configuration not stated) the figure was 8.19% (inactive).
With `COc1ccc(CCN(C)C(=O)CC(c2cccc(F)c2)c2cn(C)c3ccccc23)cc1OC` (configuration not stated), the Potency was 8.41 µM (active).
In the case of `CCC1Oc2ccc(NC(=O)COC)cc2CN(Cc2ccc(F)cc2)C1=O` (configuration not stated), the “activity change, negative = inhibition” value was -29.7% (inactive).
Same read-out and setting: with `Cn1c(CN2CCCCC2)nnc1C1CCCN(C(=O)c2cocn2)C1` (configuration not stated) the figure was 0% (inactive).
For the compound `COc1ccccc1-c1nnc2sc(COc3ccc(F)cc3)nn12`, the “activity change, negative = inhibition” value was -15% (inactive).
In the case of `O=C(Nc1ccccc1N1CCCC1)c1cc2ccccc2o1`, the “activity change, negative = inhibition” value was -28.6% (inactive).
As for `CCOc1ccc(-c2cn3c(n2)sc2cc(C(=O)NC(C)C45CC6CC(CC(C6)C4)C5)ccc23)cc1` (configuration not stated), the Potency was 5.96 µM (active).
Turning to `Cc1ccc2c(CC(=O)Nc3ccccc3C(F)(F)F)coc2c1C`, the “activity change, negative = inhibition” value is 1.01% (inactive).
For the compound `CCN(CC)c1ccc(C(=O)N2CCCC(n3cc(-c4noc(C)n4)nn3)C2)cc1` (configuration not stated), the “activity change, negative = inhibition” value was -5.7% (inactive).
With `Cc1ccc(-c2cn3cccnc3n2)cc1NC(=O)Cc1ccccc1`, the “activity change, negative = inhibition” value was -11.2% (inactive).
On to `Cc1ccccc1C1C(C#N)=C2N=C(N)c3c(sc4c3CCCCC4)N2C2=C1C(=O)CCC2` (configuration not stated), for which the Potency is 2.66 µM (active).
Take `CC(=O)Nc1cccc(OCc2nnc(C(=O)N3CCC[C@@H]3C(c3ccccc3)c3ccccc3)n2-c2ccccc2)c1`: the Potency is 10.6 µM (active).
For `CCn1ncc(Cl)c1C(=O)Nc1ccncc1`, the “activity change, negative = inhibition” value is 7.83% (inactive).
The same measure, in the same setting: with `O=C(Nc1ccncc1)c1ccc(Cl)c(Cl)c1` the figure was 30.6% (inactive).
For the compound `CCCc1cc(=O)oc2cc(C)cc(OCC(=O)NC3CC3)c12`, the Potency was 4.73 µM (active).
As for `CN(C)Cc1cc(C[C@@H]2C[C@H](NCc3ccccc3O)C2(C)C)no1`, the Potency was 17.2 µM (active).
Take `COc1cccc(CNC(=O)CSc2n[nH]c(-c3ccccc3Cl)n2)c1OC`: the “activity change, negative = inhibition” value was 16.8% (inactive).
As to `COc1ccccc1Cc1nc2ccccc2nc1SCC(=O)NCc1ccccc1Cl`, the Potency was 2.11 µM (active).
Turning to `Cc1ccc(C(=O)NCCc2noc(C3CC3)n2)cc1C`, the “activity change, negative = inhibition” value was 34.7% (inactive).
Consider `O=C(c1nnc(COc2ccc(OC(F)(F)F)cc2)n1-c1ccccc1)N1CCC[C@@H]1C(c1ccccc1)c1ccccc1`, for which the Potency is 8.41 µM (active).
In the case of `CCN(CC)CCC(c1ccc(N(C)C)cc1)c1c(O)cc(OC)cc1OC` (configuration not stated), the Potency was 3.35 µM (active).
Still for that read-out and setting: with `Cc1cccc(Oc2nc(-c3ccccn3)nc3ccccc23)c1` the figure was 7.5 µM (active).
As to `CCOC(=O)N1CCc2c(sc3nc4n(c(=O)c23)N=C(c2ccc(OC)cc2)CS4)C1`, the “activity change, negative = inhibition” value was 5.6% (inactive).
Consider `N#Cc1ccc(NC(=O)Nc2ccc(Cl)cc2)cc1`, for which the Potency is 5.31 µM (active).
Consider `COc1ccc(CN[C@@H]2C=C[C@@H](c3c(C)nn(-c4ccc(OC)cc4)c3C)C2)cc1`, for which the Potency is 4.85 µM (active).
Take `CCc1cc(C(=O)OC)c(NC(=O)CN2CCN(C(=O)c3ccco3)CC2)s1`: the Potency is 5.96 µM (active).
Turning to `COc1ccc(OC)c(CCNC(=O)c2nc(-c3ccc(Cl)cc3)n3c2CCCCC3)c1`, the “activity change, negative = inhibition” value is 6.9% (inactive).
Regarding `O=C(Oc1c(CN2CCOCC2)cc(Cl)c2cccnc12)c1ccccc1Br`, the Potency was 7.5 µM (active).
In the case of `CC(C)(C)CC(=O)Nc1ccc(S(=O)(=O)N2CCCC2)cc1`, the “activity change, negative = inhibition” value is 23.1% (inactive).
The same measure, in the same setting: with `CCc1ccccc1NC(=O)c1cn(C)c(=O)c2ccccc12` the figure was 3.09% (inactive); with `O=C(C1CCCC1)N1CCN(c2nnc3c(Cl)cccn23)CC1`, -1.29% (inactive).
With `Cc1cccc(NC(=O)CN(c2ccc(F)cc2)S(C)(=O)=O)c1`, the “activity change, negative = inhibition” value was 39.5% (inactive).
As for `CCNc1nc(OC)nc(Oc2ccc(=O)n(-c3ccccc3)n2)n1`, the Potency is 5.96 µM (active).
As to `O=C(CN(C(=O)c1cccc([N+](=O)[O-])c1)C1CCCCC1)Nc1ccc(Cl)c([N+](=O)[O-])c1`, the Potency was 13.3 µM (active).
Take `COCC(=O)Nc1ccc2c(c1)OCC(=O)N2Cc1ccc(C)cc1`: the “activity change, negative = inhibition” value is -7.47% (inactive).
As to `CNC(=O)[C@@H]1CN(Cc2ccc(C#N)cc2)C[C@H]1COC`, the “activity change, negative = inhibition” value was 3.09% (inactive).
Turning to `O=C(NC(=S)Nc1ccc2c(c1)OCCO2)c1ccccc1F`, the “activity change, negative = inhibition” value was 35% (inactive).
Turning to `O=C(/C=C/c1ccco1)NC(=S)Nc1ccccc1N1CCCC1`, the Potency is 2.66 µM (active).
For `O=C1c2ccccc2C2=Nc3ccccc3SC(c3ccccc3F)C12` (configuration not stated), the Potency was 4.73 µM (active).
Consider `Cc1ccc(C(=O)N2CCCn3cc(-c4cccc(C#N)c4)nc32)cc1`, for which the “activity change, negative = inhibition” value is -7.37% (inactive).
Still for that read-out and setting: with `O=C(CCSc1nc(-c2ccco2)cc(C(F)(F)F)n1)Nc1cccc(O)c1` the figure was 0% (inactive).
Still for that read-out and setting: with `Cc1noc(-c2cn(C3CCN(C(=O)C(C)Oc4ccc(Cl)cc4)CC3)nn2)n1` (configuration not stated) the figure was -7.34% (inactive).
For `Cc1ccc(Oc2c(C)nc(-c3ccccc3)[nH]c2=O)cc1`, the Potency is 5.31 µM (active).
For the compound `COc1cccc(NC(=O)[C@@H]2C[C@H](c3cccc(C(F)(F)F)c3)N(Cc3cnn(C)c3)C2)c1`, the “activity change, negative = inhibition” value was 1.04% (inactive).
As to `CCS(=O)(=O)N1CC(F)(F)C[C@H]1c1nc(CCOC)no1`, the “activity change, negative = inhibition” value was 13.7% (inactive).
Same read-out and setting: the result for `CC1Oc2ccc(NC(=O)c3ccc(Cl)c(Cl)c3)cc2CN(Cc2ccccc2F)C1=O` (configuration not stated) reads -1.4% (inactive).
In the case of `COc1ccc(-c2noc(-c3cccn3CC(=O)Nc3ccccc3C)n2)cc1F`, the Potency is 5.31 µM (active).
Regarding `COc1ccc(CCc2nc3nccc(-c4ccc5c(c4)OCCCO5)n3n2)cc1OC`, the “activity change, negative = inhibition” value was -25.8% (inactive).
